# Data published in publication PMC4336329 (PLoS ONE, 2015).
# Screen size: about 310,000 compounds; about 14,000 (4.5%) showed an effect of 50% or more. The effect is printed as a negative number. This is one part of a sample in which strong results are shown more often than they occur.
# Target: human ether-à-go-go-related gene (hERG) potassium channel (human, UniProt Q12809)
# Test: primary screen, population patch clamp on CHO cells stably expressing hERG; higher = less effect of the substance
# 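Further: peak tail current of the secondary pulse compared with the same well before compound.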
# Sequence of human ether-à-go-go-related gene (hERG) potassium channel (Q12809 whole entry, looked up): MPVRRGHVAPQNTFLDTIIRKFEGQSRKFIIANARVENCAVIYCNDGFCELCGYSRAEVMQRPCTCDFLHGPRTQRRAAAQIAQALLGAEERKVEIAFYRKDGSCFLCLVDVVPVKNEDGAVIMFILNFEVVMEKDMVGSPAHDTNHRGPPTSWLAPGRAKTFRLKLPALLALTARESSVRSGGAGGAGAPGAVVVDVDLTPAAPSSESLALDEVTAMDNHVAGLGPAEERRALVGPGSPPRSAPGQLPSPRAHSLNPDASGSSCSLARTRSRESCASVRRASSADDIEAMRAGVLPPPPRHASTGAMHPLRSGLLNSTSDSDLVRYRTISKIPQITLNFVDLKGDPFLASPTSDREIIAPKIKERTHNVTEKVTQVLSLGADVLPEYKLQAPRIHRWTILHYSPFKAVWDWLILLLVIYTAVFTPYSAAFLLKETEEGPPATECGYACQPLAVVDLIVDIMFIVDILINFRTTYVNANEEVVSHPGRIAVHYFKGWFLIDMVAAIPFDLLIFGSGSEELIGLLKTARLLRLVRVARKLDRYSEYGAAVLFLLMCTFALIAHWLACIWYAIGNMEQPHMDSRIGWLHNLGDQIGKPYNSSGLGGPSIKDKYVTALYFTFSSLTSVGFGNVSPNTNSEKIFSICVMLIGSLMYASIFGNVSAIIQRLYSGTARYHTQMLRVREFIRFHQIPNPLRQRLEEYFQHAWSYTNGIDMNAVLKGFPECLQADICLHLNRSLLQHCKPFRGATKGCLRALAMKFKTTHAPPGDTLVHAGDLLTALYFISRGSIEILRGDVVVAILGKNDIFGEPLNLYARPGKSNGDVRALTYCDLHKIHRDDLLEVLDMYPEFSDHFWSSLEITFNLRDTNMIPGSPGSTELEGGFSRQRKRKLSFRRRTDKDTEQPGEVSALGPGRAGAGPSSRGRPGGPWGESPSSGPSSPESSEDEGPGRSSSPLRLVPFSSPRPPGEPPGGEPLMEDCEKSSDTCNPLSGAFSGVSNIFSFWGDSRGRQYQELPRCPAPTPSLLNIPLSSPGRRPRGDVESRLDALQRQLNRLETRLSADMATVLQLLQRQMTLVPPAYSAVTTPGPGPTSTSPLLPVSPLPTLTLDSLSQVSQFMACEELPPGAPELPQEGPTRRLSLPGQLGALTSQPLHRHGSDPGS
row,SMILES,"hERG current change (%, negative = inhibition) at 10uM"
1,CCc1ccccc1NS(=O)(=O)c1cc(C)ccc1OC,-5.89%
2,CC(C(=O)Nc1ccc(Br)cc1C(=O)c1ccccc1)N1CCOCC1 (stereo not drawn),-58.6%
3,CC(C)(CNC(=O)c1cc(Cl)c(O)c(Cl)c1)N1CCCCC1,4.69%
4,O=C(CN(Cc1ccco1)C(=O)c1ccccc1F)Nc1ccccc1C(F)(F)F,2.3%
5,Cc1cc(C)nc(NS(=O)(=O)c2ccc(N)cc2)n1,12%
6,CC(C)(C)c1csc(NC(=O)c2cccs2)n1,-16.3%
7,COc1ccc([N+](=O)[O-])cc1N(CC(O)Cn1nnc2ccccc21)S(=O)(=O)c1ccc(C)cc1 (stereo not drawn),-29.4%
8,CC(O/N=C/c1ccccc1OC(F)F)C(=O)Nc1cccc(S(=O)(=O)N2CCOCC2)c1 (stereo not drawn),-33.9%
9,CCC(=O)N1N=C(c2ccc(C)o2)CC1c1ccc(Br)cc1 (stereo not drawn),-23.4%
10,CCOc1ccc(NC(=O)[C@@H]2CCCN2C(=O)c2cccs2)cc1S(=O)(=O)N1CCOCC1,6.27%
11,Cc1ccc(S(=O)(=O)N2CCOCC2)cc1NC(=O)c1cc([N+](=O)[O-])ccc1N1CCOCC1,-67.7%
12,CCCn1c(NC(=O)c2ccc(C)cc2)nc2ccccc21,-22.8%
13,CN(Cc1ccc(Cl)cc1)C(=O)c1ccc(S(=O)(=O)NCc2ccco2)cc1,-51.8%
14,CC(/C=N/NC(=O)CN1CCN(Cc2ccc(Cl)cc2)CC1)=C\c1ccco1,-69.2%
15,O=C(O)c1ccc(N/N=C/c2ccc(OC(=O)c3ccccc3Cl)cc2)cc1,-56%
16,COc1ccccc1CCNC(=O)C1CCC(=O)N(C2CCCCCC2)C1 (stereo not drawn),-7.62%
17,CC(C)(C)C(=O)C[n+]1ccc(C(N)=O)cc1.[Br-],0.811%
18,Cn1nc(C(=O)NC2CCCCC2)c2c1-c1ccccc1S(=O)(=O)C2,11.7%
19,CCOC(=O)c1c2c3c(cccc3[nH]c1=O)C(=O)c1ccccc1-2,17.6%
20,O=C(CCN1C(=O)/C(=C/c2ccc(Cl)cc2)SC1=S)NCCCn1ccnc1,-23.4%
21,Cc1c(NS(=O)(=O)c2cc(C(=O)NCc3ccco3)cc(Cl)c2Cl)c(=O)n(-c2ccccc2)n1C,-39.5%

row,SMILES,"hERG current change (%, negative = inhibition) at 10uM"
1,CSc1nnc(NC(=O)CCc2ccccc2)s1,-6.33%
2,COc1ccc(/C=N/Nc2nnc(Cc3ccccc3)c(=O)[nH]2)cc1OC,-61.4%
3,Cc1ccc2c(CN3CCC(C)CC3)cc(=O)oc2c1,-50%
4,CCN(CC)CCOC(=O)c1ccc(NC(=O)c2ccc(Cl)c(S(=O)(=O)N3CCCCCC3)c2)cc1.Cl,13.7%
5,COc1cccc(-n2nc(C(=O)N3CC(C)CC(C)C3)c3ccccc3c2=O)c1 (stereo not drawn),3.43%
6,Cn1c(N2CCCC2)nc2c1c(=O)n(Cc1ccc(Cl)cc1)c(=O)n2C,-68.6%
7,COc1ccc(-c2[nH]ncc2CN2CCCC(C(=O)c3cccc(OC)c3)C2)cc1 (stereo not drawn),-67.3%
8,CCN(CC)S(=O)(=O)c1ccc2c(c1)nc(SCC(=O)NC1CC1)n2-c1ccccc1OC,-56.2%
9,Cc1cccc(NC(=O)c2c(O)c3ccccc3n(C)c2=O)c1,25.8%
10,CCCN1C(=O)CC(C(=O)OC)=C1C,12.9%
11,O=C(/C=C/c1ccco1)Nc1ccc2nc3n(c(=O)c2c1)CCCC3,-8.17%
12,Cc1ccc(N2CCN(/N=C/C(Cl)=C/c3ccccc3)CC2)cc1,-5.13%
13,CCCCN(CCCNC(=O)CN1C(=O)COc2ccc(S(=O)(=O)N3CCC(C)CC3)cc21)Cc1ccccc1,-76.6%
14,COc1ccc(C(=O)NC2CCCCCC2)cc1S(=O)(=O)N1CCCc2ccccc21,11.3%
15,Cc1cccc(NC(=O)CSc2nc(COc3ccccc3)nc3ccccc23)c1C,13.5%
16,O=C(Nc1ccccc1)C1CCN(C(=O)c2ccc([N+](=O)[O-])cc2)CC1,-71.4%
17,O=C(O)c1ccc2c(c1)C(=O)N(c1cccc(S(=O)(=O)Nc3cccc(C(F)(F)F)c3)c1)C2=O,21.1%
18,CCn1c(/C=C/N(C)c2ccccc2)[n+](CC)c2ccc(Cl)cc21.[I-],-16%
19,CN(C)c1ccc(CCc2ccc(N)cc2)cc1,19.9%
20,CCOc1ccc(C(=O)Nn2cnnc2)cc1,2.29%
21,CC(=O)NCCC(=O)N1CCCC(N(C)CCc2ccccc2)C1 (stereo not drawn),-26.7%
